# According to PubChem BioAssay AID1942 (Johns Hopkins Ion Channel Center, 2009):
# About 580 (24%) of roughly 2,400 compounds were called active. Only a sample is shown. A number with no mark means an inactive call.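 The calls were made as follows: active = activity change at or above the mean plus 3 SD of buffer wells without dofetilide, per plate; inactive = the rest.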
# Molecular target: Potassium voltage-gated channel subfamily KQT member 2 (Rattus norvegicus) (UniProt O88943)
# Assay: KCNQ2 potentiation in CHO cells – cell-based, FluxOR thallium flux, counter-screen for hERG block protector project, confirmation (AID 1942);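 also: normalized value minus buffer-control mean plus three SD of buffer wells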
# Conditions: FluxOR thallium flux fluorescence, at 10 µM, stronger effect = higher value
# Chain of Potassium voltage-gated channel subfamily KQT member 2 (Rattus norvegicus) (O88943 whole entry, looked up): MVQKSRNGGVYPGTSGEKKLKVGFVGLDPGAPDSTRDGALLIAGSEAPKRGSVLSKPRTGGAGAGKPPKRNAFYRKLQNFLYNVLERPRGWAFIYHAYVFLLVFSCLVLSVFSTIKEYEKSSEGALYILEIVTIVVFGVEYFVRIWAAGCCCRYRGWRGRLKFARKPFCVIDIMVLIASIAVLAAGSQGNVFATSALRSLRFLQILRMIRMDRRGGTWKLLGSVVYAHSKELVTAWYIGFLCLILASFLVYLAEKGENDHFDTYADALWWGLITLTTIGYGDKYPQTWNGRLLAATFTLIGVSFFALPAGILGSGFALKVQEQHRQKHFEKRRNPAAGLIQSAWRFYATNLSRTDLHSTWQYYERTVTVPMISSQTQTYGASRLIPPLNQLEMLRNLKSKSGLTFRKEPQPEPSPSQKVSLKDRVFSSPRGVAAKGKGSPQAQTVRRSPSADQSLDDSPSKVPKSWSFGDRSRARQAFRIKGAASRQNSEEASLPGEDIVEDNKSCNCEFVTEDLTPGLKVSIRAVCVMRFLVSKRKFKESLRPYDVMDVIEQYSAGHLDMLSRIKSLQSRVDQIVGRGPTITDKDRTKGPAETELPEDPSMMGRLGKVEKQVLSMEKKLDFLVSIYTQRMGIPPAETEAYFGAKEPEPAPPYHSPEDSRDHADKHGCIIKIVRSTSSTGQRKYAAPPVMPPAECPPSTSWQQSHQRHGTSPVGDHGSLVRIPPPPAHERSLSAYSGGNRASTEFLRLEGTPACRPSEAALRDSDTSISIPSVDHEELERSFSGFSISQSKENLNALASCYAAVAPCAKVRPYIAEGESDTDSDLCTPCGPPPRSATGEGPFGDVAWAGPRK
row,SMILES,"activity change, less the hit threshold"
1,CC1=NN(c2ccccc2)C(=O)C1C(=O)c1ccc(Cl)cc1 (stereo not given),-0.6%
2,S=c1nc(COc2ccccc2)[nH]c2ccccc12,131% (active)
3,COc1ccccc1-n1cnc2sc(C)c(C)c2c1=O,-17.7%
4,O=c1c2ccc(Cl)cc2nc(-c2ccc([N+](=O)[O-])cc2)n1O,26.8% (active)
5,CCc1nc(C)ccc1OCC(=O)N1CCc2c([nH]c3ccccc23)C1c1ccccn1 (stereo not given),-18.2%
6,COc1ccc(-n2c(O)c(/C=C3\C=Nc4ccccc43)c(=O)[nH]c2=O)cc1,-40%
7,CCC(=O)N1CCCc2ccccc21,-20.5%
8,Oc1c(Cl)cc(Cl)cc1/C=N/c1ncn[nH]1,23.9% (active)
9,CN1C(=O)CSc2ccc(NC(=O)N3CCc4ccccc43)cc21,-21.5%
10,S=c1[nH]c2cc(Cl)ccc2s1,106% (active)
11,Cc1cc(N2CCN(C)CC2)nc(N2CCOCC2)n1,-10%
12,COc1cc(OC)cc(C(=O)OCC(=O)N(C)c2ccccc2)c1,-28%
13,CNC(=O)CSc1nnc(-c2ccco2)n1-c1ccc(C)cc1,-16.3%
14,S=c1[nH]c(-c2ccccc2)cs1,61.9% (active)
15,O=C(NC(=S)Nc1cccc(Cl)c1N1CCCCC1)c1cccs1,-12.7%
16,Oc1c(N=Nc2ccccn2)ccc2ccccc12,7.7% (active)
17,C=CCN(CC=C)C(=S)NC(=O)/C=C/c1ccc(OC)cc1,-0.6%
18,O=c1c2ccccc2[nH]c(=S)n1C1CCCCC1,-15.1%
19,O=C(O)CN1C(=O)C(=O)N(Cc2ccc(C(F)(F)F)cc2)C1=O,-4.3%
20,Oc1c(Cl)cc(CN2CCCCC2)c2cccnc12,-12.8%
21,O=C1CC(C(=O)N2CCOCC2)C2(CCCCC2)O1 (stereo not given),-22.9%
22,O=C(N=Nc1c(O)[nH]c2ccc([N+](=O)[O-])cc12)c1cc(-c2ccccc2Cl)nc2ccccc12,-10.8%

row,SMILES,"activity change, less the hit threshold"
1,COc1ccc(NC(=O)c2cc(S(=O)(=O)N3CCOCC3)ccc2N2CCOCC2)cc1,-16.6%
2,O=C(CSc1cccc[n+]1[O-])C12CC3CC(CC(C3)C1)C2,-11.8%
3,CCN1C(=O)C2(/C(=C(\O)c3ccc4c(c3)OCCO4)C(=O)C(=O)N2CCCOC)c2ccccc21 (stereo not given),-12.7%
4,N#Cc1ccc(-c2ccc(OCC(=O)Nc3cccnc3)cc2)cc1,-9.1%
5,CC(NC(=S)NC1CCCCC1)c1ccccc1 (stereo not given),6.9% (active)
6,Cn1c(=O)c2c(nc(Cl)n2CC(=O)N2CCCCC2)n(C)c1=O,-22.7%
7,COc1ccc(NC(=O)COC(=O)c2c(C)noc2C)c(OC)c1,-8.1%
8,O=C1CC(N2CCN(c3ccccc3Cl)CC2)C(=O)N1c1ccc(F)cc1 (stereo not given),-9.2%
9,Cc1ccc(-c2csc3nc[nH]c(=S)c23)cc1,41% (active)
10,COc1ccc(N2C(=O)/C(=C/c3cccs3)NC2=S)cc1,-15.1%
11,Cc1cc([N+](=O)[O-])nn1CC(=O)Nc1ccc(Cl)cn1,-1.2%
12,O=[N+]([O-])c1ccc(Cl)c(/C=N/Nc2nc(N3CCOCC3)nc(N3CCOCC3)n2)c1,-7.2%
13,Cc1ccc(-c2nc3ccc(Cl)cc3c(=O)n2O)cc1,104% (active)
14,CCOc1ccc(N=Nc2ccc(O)c3ncccc23)cc1,-5.6%
15,COc1ccc2c(c1)O[C@@H](c1cccc(C(F)(F)F)c1)[C@H](OC(=O)NCCc1ccc(OC)c(OC)c1)C2=O,-11%
16,CC(=O)c1sc(-c2ccc(F)cc2)cc1NS(=O)(=O)c1ccc(C)cc1,-14.9%
17,S=c1nc(-c2ccccc2)[nH]c2ccc(Br)cc12,135% (active)
18,COc1ccc(-n2cnc3ccccc3c2=O)c([N+](=O)[O-])c1,-12.6%
19,CC1Cc2ccccc2N1C(=S)NC(=O)c1ccc(Cl)cc1Cl (stereo not given),52.5% (active)
20,CCC(=O)Nc1cc(=O)[nH]c2ncnn12,-13.1%
21,Cc1ccc(N=Nc2ccc(O)c3ncccc23)cc1,-4.3%
22,O=C(COC(=O)C1CCC(=O)N1)Nc1cc(Cl)ccc1Cl (stereo not given),-16.9%

row,SMILES,"activity change, less the hit threshold"
1,N=C1S/C(=C\c2ccco2)C(=O)N1c1nccs1,-12%
2,Cc1ccc(-n2c(C)cc(C(=O)CN3CCOCC3)c2C)cc1,-12.8%
3,Cc1cccc(N2CCN(C(=O)C3CCN(S(=O)(=O)c4cccnc4)CC3)CC2)c1C,-14.6%
4,Cc1oc(-c2cccs2)nc1CN1CCC(C(=O)N2CCCC2)CC1,-17.4%
5,O=C(Cn1nc(-c2ccccc2)c2ccccc2c1=O)Nc1ccc(O)cc1,-25.7%
6,N/C(=N\OS(=O)(=O)c1cccc([N+](=O)[O-])c1)c1ccncc1,1.3% (active)
7,CC(C)N1CC(C(=O)Nc2ccc(Cl)c(Cl)c2)CC1=O (stereo not given),-15.3%
8,COc1ccc(NC(=O)CN2C(=O)S/C(=C/c3cccn3-c3ccc(C(=O)O)cc3)C2=O)cc1,-22.6%
9,c1ccc(OCc2nn3c(Cn4cnc5ccccc54)nnc3s2)cc1,-20.8%
10,Cc1ccc(OC(=O)c2ccc(Br)o2)cc1,46.8% (active)
11,Oc1c(N=NC(=S)Nc2ccccc2F)c2ccccc2n1Cc1ccccc1,-9.8%
12,O=c1c2ccccc2[nH]c(=S)n1CCc1ccccc1,10.3% (active)
13,C/C(=N\NC(N)=S)c1ccncc1,-10.4%
14,CCOc1ccccc1CNC(=O)CNC(=O)c1cccs1,-20.9%
15,CC1Cc2ccccc2N1C(=S)NC(=O)c1cccc(Br)c1 (stereo not given),121% (active)
16,COc1ccc(N2CC(C(=O)OCC(=O)Nc3ccccc3C)CC2=O)cc1 (stereo not given),-5.6%
17,O=C(c1cccs1)N1CCN=C1SCc1ccccc1,-22.6%
18,Cc1cc(S(=O)(=O)Nc2ccc(C(=O)N3CCN(C(=O)c4ccco4)CC3)cc2)ccc1F,3.4% (active)
19,CCCCCC(=O)NNC(=S)NC(=O)c1ccc([N+](=O)[O-])cc1,-31.9%
20,O=C(NC(=S)N1CCN(c2ccc(F)cc2)CC1)c1cccs1,25.4% (active)
21,C/C(=N\Nc1cc(N2CCOCC2)ncn1)c1cccc([N+](=O)[O-])c1,-15.9%
